{"source": "PubChem BioAssay AID1379", "about": "(National Center for Advancing Translational Sciences (NCATS), 2008)", "note": "Among all 200,000 compounds or so, about 560 (0.28%) were called active. Calls come from the whole dose curve; as a rule, active = well fitted inhibition curve with a large enough effect; inconclusive = small, poorly fitted or top-dose-only effect; inactive = flat fitted curve, though single readings scatter. This excerpt belongs to a sample that is enriched for actives. % is set by controls: 0 for no effect and ±100 for the full control effect; potency is the fitted concentration of half-maximal effect.", "data": [{"target": "Luciferin 4-monooxygenase (Photuris pensylvanica) (UniProt Q27757)", "experiment": "Counterscreen for Luciferase (Kinase-Glo TM) Inhibition; note: nearly all actives have a fitted effect of over 60% in size", "conditions": "ATP luminescence, 8 min; series mostly up to 38.3 µM; activity change, negative = inhibition: at the top concentration", "description": "NCGC Assay Overview: NIH Molecular Libraries Screening Centers Network [MLSCN] NIH Chemical Genomics Center [NCGC] MLSCN Grant: None Luciferase (Kinase-Glo, Promega Corporation) was assayed for its ability to generate light using ATP and luciferin as substrates. The ATP concentration in the assay (10 uM) was within the linear range of enzyme activity for the assay conditions used.\nNCGC Assay Protocol Summary: Four uL of substrate mix (final concentration, 50 mM imidazole pH 7.2, 50 mM KCl, 7 mM MgCl2, 10 uM ATP, 0.01% Tween 20, 0.05% BSA) was dispensed into white 1536 well plates. Twenty-three nL of compound was delivered by a pin tool and 2 uL of luciferase detection mix (Kinase-Glo, Promega)) was added. Following 8-minute incubation at ambient temperature, luminescence was measured by a ViewLux (Perkin Elmer) at 5 seconds exposure/plate.", "values": [{"compound": "Cc1occc1C(=O)Nc1cccc(Cn2cccn2)c1", "activity change, negative = inhibition": "-12.9% (inactive)"}, {"compound": "CCOC(=O)C(C)Sc1nc2ccccc2c(=O)n1CC1CCCCC1", "note": "(stereo not given)", "activity change, negative = inhibition": "-1.71% (inactive)"}, {"compound": "CC/C=C\\C/C=C\\C/C=C\\C/C=C\\C/C=C\\C/C=C\\CCC(=O)NC(C)C(=O)O", "note": "(stereo not given)", "activity change, negative = inhibition": "1.38% (inactive)"}, {"compound": "COc1ccc2c(c1)O[C@@H](c1ccc3c(c1)OCO3)[C@H](OC(=O)NCc1ccco1)C2=O", "activity change, negative = inhibition": "2.74% (inactive)"}, {"compound": "Cn1c(-c2ccco2)nc2cc3ccccc3cc21", "Potency": "12.6 µM (active)"}, {"compound": "Cc1cc(C(=O)Cn2cnc3cc([N+](=O)[O-])ccc3c2=O)c(C)n1CC1CCCO1", "note": "(stereo not given)", "activity change, negative = inhibition": "0.204% (inactive)"}, {"compound": "CC1=C(/C=C/C(C)=C/C=C/C(C)=C/C=C/C=C(C)/C=C/C=C(C)/C=C/C(=O)[C@]2(C)C[C@@H](O)CC2(C)C)C(C)(C)C[C@H](O)C1", "activity change, negative = inhibition": "inactive"}, {"compound": "COc1nc(-c2ccc(Cl)cc2)ccc1-c1noc(-c2cccs2)n1", "activity change, negative = inhibition": "0.069% (inactive)"}, {"compound": "CC(C)C[C@H](NC(=O)[C@H](O)[C@H](N)Cc1ccccc1)C(=O)O", "activity change, negative = inhibition": "-2.08% (inactive)"}, {"compound": "CC1(OC(=O)CCc2ccccc2)C(=O)C=C2C=C(c3ccc(C#N)cc3)N(CCc3ccccn3)C=C2C1=O", "note": "(stereo not given)", "activity change, negative = inhibition": "-6.83% [at 7.66 µM] (inactive)"}, {"compound": "COc1ccc(/C=C2\\NC(=O)[C@@H]3Cc4ccccc4CN3C2=O)cc1", "activity change, negative = inhibition": "-1.84% (inactive)"}, {"compound": "Cc1ccnc(NC(=O)c2ccc(NC(=O)c3ccco3)cc2)c1", "activity change, negative = inhibition": "-2.89% (inactive)"}, {"compound": "C=CCN1c2ccccc2[C@]23C[C@@H](C(=O)OC)N(S(=O)(=O)c4ccc([N+](=O)[O-])cc4)C2=NC(C(=O)OC)=C(C(=O)OC)[C@H]13", "activity change, negative = inhibition": "-1.89% [at 7.66 µM] (inactive)"}, {"compound": "Cc1ccsc1C(=O)OCC(=O)c1cc2ccccc2o1", "activity change, negative = inhibition": "1.49% (inactive)"}, {"compound": "COC(=O)C1=C(C(=O)OC)[C@@H]2Nc3ccccc3[C@@]23C[C@@H](C(=O)OC)N(S(=O)(=O)c2ccc([N+](=O)[O-])cc2)C3=N1", "activity change, negative = inhibition": "-3.38% [at 7.66 µM] (inactive)"}, {"compound": "COc1cccc(C(=O)Nc2ccc(N3CCCC3)cc2)c1", "Potency": "4.47 µM (active)"}, {"compound": "CCN1C(=O)N[C@@H](CCc2ccccc2)C(C(=O)OC)=C1C", "activity change, negative = inhibition": "0.314% [at 7.66 µM] (inactive)"}, {"compound": "COc1ccc(-c2cn3ccsc3n2)cc1", "activity change, negative = inhibition": "-24.5% (inactive)"}, {"compound": "COc1ccc(N=Cc2c(O)[nH]c3ccccc23)cc1OC", "activity change, negative = inhibition": "-4.22% (inactive)"}, {"compound": "CCCCCCCC[C@@H](O)/C=C/C=C/C=C\\[C@@H](O)CCCC(=O)O", "activity change, negative = inhibition": "-0.585% (inactive)"}, {"compound": "O=C(O)C[C@@H]1NC(=O)[C@H](Cc2ccccc2)NC1=O", "activity change, negative = inhibition": "-1.56% (inactive)"}, {"compound": "COc1ccc(OC)c(N=Cc2c(O)[nH]c3ccccc23)c1", "activity change, negative = inhibition": "-1.78% (inactive)"}, {"compound": "CC(C)(C)OC(=O)NCCCCC1=CC2=CC(=O)C(C)(OC(=O)c3cccs3)C(=O)C2=CO1", "note": "(stereo not given)", "activity change, negative = inhibition": "-0.695% (inactive)"}, {"compound": "C=C(C(C)=O)C(O)c1ccc([N+](=O)[O-])cc1", "note": "(stereo not given)", "activity change, negative = inhibition": "2.25% (inactive)"}, {"compound": "C=CCn1c(C)cc(C2=NNC(=NCC)SC2)c1C", "Potency": "7.94 µM (active)"}, {"compound": "C/C=C(\\C)C(=O)O[C@H]1CC(C)=C2C(=O)C=C(C)C2[C@@H]2OC(=O)[C@@](C)(OC(=O)C=C(C)C)C21", "note": "(stereo not given in full)", "activity change, negative = inhibition": "-12.3% (inactive)"}, {"compound": "CC[C@@]12C=C(/C=C/c3ccccc3)[C@](CC)(C1)[C@H](c1ccccc1)CC2=O", "activity change, negative = inhibition": "0.444% (inactive)"}, {"compound": "CCOC(=O)C1=C(C)c2ccccc2OC1(C)C(=O)OCC", "note": "(stereo not given)", "activity change, negative = inhibition": "-1.26% [at 39.9 µM] (inactive)"}, {"compound": "O=C(Oc1ccccc1)c1ccc2nccnc2c1", "activity change, negative = inhibition": "5.55% (inactive)"}, {"compound": "N/C(=N\\OC(=O)c1ccc([N+](=O)[O-])cc1)c1ccccn1", "Potency": "8.91 µM (active)"}, {"compound": "NC1CCN(O)C1=O", "note": "(stereo not given)", "activity change, negative = inhibition": "0.152% (inactive)"}, {"compound": "COc1ccc(C(=O)Nc2ccc3c(c2)OCO3)cc1OC", "Potency": "12.6 µM (active)"}, {"compound": "COc1ccc(-c2nc3c(c4c2C[C@H](c2ccccc2)OC4)CN(S(=O)(=O)c2c(C)noc2C)CC3)c(C)c1", "activity change, negative = inhibition": "-5.25% [at 7.66 µM] (inactive)"}, {"compound": "C=CC1=C2C=C(C3CC3)N(CC(C)C)C=C2C(=O)C(C)(OC(=O)c2ccco2)C1=O", "note": "(stereo not given)", "activity change, negative = inhibition": "-1.36% [at 7.66 µM] (inactive)"}, {"compound": "COC(=O)C/C=C/[C@@H](C)[C@H](NC(=O)OCC(Cl)(Cl)Cl)c1ccccc1", "activity change, negative = inhibition": "-1.07% (inactive)"}, {"compound": "C[C@H]1Cc2c(-c3ccccc3)nc3c(c2CO1)CN(S(=O)(=O)c1ccc(Cl)c2nonc12)CC3", "activity change, negative = inhibition": "-6.5% [at 7.66 µM] (inactive)"}, {"compound": "Cc1ccc(NC(=O)O[C@@H]2C(=O)c3cc(Br)ccc3O[C@H]2c2ccc3c(c2)OCO3)cc1Br", "activity change, negative = inhibition": "0.235% (inactive)"}, {"compound": "CC(=NCc1ccco1)c1c(C(F)(F)F)[nH]n(-c2nc3ccccc3s2)c1=O", "Potency": "8.91 µM (active)"}, {"compound": "c1csc(-c2nc(-c3ccncc3)no2)c1", "activity change, negative = inhibition": "-13.5% (inactive)"}, {"compound": "CCN1C(=O)N[C@@H](c2ccccc2)[C@H](C(C)=O)[C@H]1C", "activity change, negative = inhibition": "-7.74% [at 7.66 µM] (inactive)"}, {"compound": "C=CC1=C2C=C(C3CC3)N(C(CO)CO)C=C2C(=O)C(C)(OC(=O)c2ccco2)C1=O", "note": "(stereo not given)", "activity change, negative = inhibition": "-0.389% [at 7.66 µM] (inactive)"}, {"compound": "COC(=O)N/N=C/c1ccc(/C=N/NC(=O)OC)cc1", "activity change, negative = inhibition": "-2.49% (inactive)"}, {"compound": "CCCCCCCCCCCCCCCCO", "activity change, negative = inhibition": "2.29% [at 39.9 µM] (inactive)"}, {"compound": "O=c1oc2ccccc2cc1-c1csc(Nc2ccc(O)cc2)n1", "activity change, negative = inhibition": "-5.88% (inactive)"}, {"compound": "NNc1nnc(NN)c2ccccc12", "activity change, negative = inhibition": "-1.53% [at 39.9 µM] (inactive)"}]}]}
